Values joined by “and” are separate entries in the source; they are usually repeats but may differ in a detail not shown here. Equal entries are not always repeated. Screen size: about 16,000 compounds; about 2,600 (16%) were called active. Another 20% or so got no clear call; they are omitted. The call rests on the fitted dose curve; in most records, active means well fitted curve in the direction sought with a large enough effect; inconclusive means small, poorly fitted or top-dose-only effect, or effect the other way; inactive means no such curve, though single readings can be large or run the other way. A selection follows. The source holds several records for some structures; these can differ, active in one and inactive in another.
molecular target: Cytochrome P450 2D6 (Homo sapiens) (UniProt P10635); test: Cytochrome panel assay with activity outcomes; settings: recombinant CYP, pro-luciferin dealkylation, luminescence, p450-cyp2d6; series mostly up to 57.1 µM; activity, negative = inhibition: at the top concentration
Sequence (P10635 whole entry, looked up): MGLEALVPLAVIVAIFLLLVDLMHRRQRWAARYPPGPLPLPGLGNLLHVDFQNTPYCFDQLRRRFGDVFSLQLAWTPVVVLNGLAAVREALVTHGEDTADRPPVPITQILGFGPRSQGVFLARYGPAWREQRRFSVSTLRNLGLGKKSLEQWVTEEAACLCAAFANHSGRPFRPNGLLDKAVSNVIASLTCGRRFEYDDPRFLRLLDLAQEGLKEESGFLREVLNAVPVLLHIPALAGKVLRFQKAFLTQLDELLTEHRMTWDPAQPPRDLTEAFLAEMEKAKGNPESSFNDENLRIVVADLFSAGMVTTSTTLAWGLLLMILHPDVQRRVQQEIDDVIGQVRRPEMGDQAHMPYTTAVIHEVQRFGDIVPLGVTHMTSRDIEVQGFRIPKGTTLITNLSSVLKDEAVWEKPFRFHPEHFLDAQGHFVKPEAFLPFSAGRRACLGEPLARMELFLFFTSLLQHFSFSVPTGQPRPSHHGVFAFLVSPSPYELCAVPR
On the % scale 0 is the no-effect control and ±100 the full control effect.

SMILES | AC50 | activity, negative = inhibition
O=C1[C@@H]2[C@H]3[C@H](O)[C@H](O)C/C(=N/OC[C@@H](O)COCc4ccco4)[C@H]3CC[C@H]2C(=O)N1c1ccc(F)cc1F |  | -0.021% [at 11.4 µM] (inactive)
COCCCNC(=O)c1c(NC(=O)c2cccs2)sc2c1CCCC2 |  | -17.3% (inactive)
c1ccc(CNc2ccnc(-c3ccc4c(c3)OCO4)n2)cc1 | 1580 nM (active) | 
CSC(=N)N | inactive and 50.1 nM (active) | 
CCC(NC(=O)c1ccccc1NC(=O)c1ccco1)C(=O)NC1CCCCC1 (stereo not drawn) | inactive | 
CCSC(=N)N | inactive and 3.98 µM (active) | 
CC(=O)NCCc1c(Cc2ccccc2)[nH]c2ccccc12 |  | -11.5% (inactive)
COCCCNC(=O)C1C2C=CC3(CN(Cc4ccc(C)cc4)C(=O)C13)O2 (stereo not drawn) |  | 5.74% (inactive)
CS(=O)(=O)c1cnc2c(-c3ccc(F)cc3)cnn2c1N |  | 0.896% (inactive)
Cc1ccc(OCC(=O)NNC(=O)CCc2ccccc2)cc1 |  | 15.7% (inactive)
O=c1onc2n1-c1cc(Br)ccc1OC2 |  | -11.9% (inactive)
Cc1cc(-c2cccc([N+](=O)[O-])c2)nc2ccc3ccccc3c12 |  | 1.13% (inactive)
Cn1c(=O)[nH]c2ncn(C)c2c1=O |  | 7.29% (inactive)
O=c1cnc2cnc(N3CCOCC3)nc2n1CCc1ccccc1 |  | -11% (inactive)
O=C(O)c1nn(-c2ccc(Cl)cc2)c2c1C(=O)c1ccccc1C2=O |  | -7.18% [at 11.4 µM] (inactive)
CN1C(=O)C(CC(N)=O)N(NC(=O)c2ccc(Cl)cc2)C1=S (stereo not drawn) |  | 6.45% (inactive)
CCC(=O)Nc1ccc2c(c1)C(=O)c1ccccc1C2=O | 7080 nM (active) | 
N#CCCn1c(=O)c(-c2ccc(F)cc2)nc2cnc(OCc3ccccc3)nc21 |  | 8.49% (inactive)
CCn1c(/C=C2/C(=O)N(C)c3ccccc32)nc2ccccc2c1=O |  | 25% (inactive)
Cc1cc(C)n(-c2nc(Nc3ccccc3C)nc(-n3nc(C)cc3C)n2)n1 |  | 2.75% (inactive)
N/C(=N\c1nc2ccccc2o1)NC(=O)c1ccccc1F |  | -0.637% (inactive)
O=C(NNc1nc2ccccc2s1)c1ccccc1F |  | -25.1% (inactive)
C[C@@H](C(=O)Nc1ccc2ccccc2c1)[C@H]1C[C@]1(C)[C@H](NC(=O)Oc1ccc(F)cc1)c1ccccc1 | 2510 nM (active) | 
CN(C)CCNc1ncnc2c1sc1nc(N3CCOCC3)c3c(c12)CC(C)(C)SC3 |  | -6.95% (inactive)
O=C(Cc1ccc2c(c1)CCCC2)Nc1ccccc1Br |  | -15.8% (inactive)
O=C(Nc1nnc(CCS(=O)(=O)c2ccc(Br)cc2)s1)c1ccc([N+](=O)[O-])cc1 |  | -1.29% (inactive)
CC(C)COP(=O)(OCC(C)C)C(O)c1ccccc1F (stereo not drawn) |  | -0.495% (inactive)

SMILES | AC50 | activity, negative = inhibition
O=C(N/N=C/c1ccc(OCc2ccccc2)cc1)c1cccs1 |  | -1.86% (inactive)
O=S(=O)(c1ccccc1)N1CCC2(CC1)CN(c1ncccn1)C2 |  | 5.25% (inactive)
O=C1C2C3C=CC([C@@H]2C(=O)N1C1CCCCC1)[C@H]1C(=O)N(C2CCCCC2)C(=O)C31 (stereo partly drawn) |  | -12.1% (inactive)
N#C/C(=C\c1cn[nH]c1-c1ccccc1)C(=O)NC1CCCCCC1 | 28200 nM (active) | 
CC(=O)NCCNc1ncnc2ccc(-c3ccc(C(=O)N(C)C)cc3)cc12 |  | -14.3% (inactive)
CN1C(=O)C[C@H](c2ccccc2)C1=O |  | 4% [at 25.6 µM] (inactive)
Cc1ccc(C(=O)C2CCNCC2)cc1 | 1410 nM (active) | 
Cc1cc(S(=O)(=O)NCCCN2CCOCC2)ccc1F | 12600 nM (active) | 
O=c1c(-c2cccs2)nc2cnc(Oc3ccccc3)nc2n1C1CC1 |  | 0.176% (inactive)
Clc1ccccc1-c1cc(NCc2cccnc2)ncn1 |  | -2.97% (inactive)
Cc1cc(C2CCCCC2)n(O)c(=O)c1 |  | 9.07% [at 25.6 µM] (inactive)
O=c1c2c(nc3c(-c4ccccc4)c[nH]n13)CCC2 |  | -7.88% (inactive)
COc1ccc2oc(=O)c(NC(=O)C3CCCCC3)cc2c1 |  | 21.2% (inactive)
CCC/C=C(\CCC)C(NC(=O)c1ccc(C(F)(F)F)cc1)c1ccc(C(F)(F)F)cc1 (stereo not drawn) |  | 0.53% (inactive)
Cc1ccc(-c2ccc(CCC(=O)O)n2CC2CCCO2)cc1 (stereo not drawn) |  | -24.3% (inactive)
N#CCCSC(=S)[C@H]1CCCC1=N |  | -9.64% [at 11.4 µM] (inactive)
Cc1cccc(C)c1NC(=O)C(NC=O)c1ccccc1Cl (stereo not drawn) |  | -25.5% (inactive)
CCOC(=O)c1c(C)nc2c(c1-c1ccc(OC)cc1)C(=O)CC(C)(C)C2 |  | 18.9% (inactive)
Cc1ncc(CO)c(CO)c1O |  | -5.06% [at 25.6 µM] (inactive)
CCC(=O)N(Cc1ccco1)c1nc(-c2ccccc2)cs1 |  | -25% (inactive)
CCOc1cc(C2CC(=O)c3c(ccc4ccccc34)N2)ccc1O (stereo not drawn) |  | -0.911% (inactive)
CC1=NC(C)(C)Cc2ccccc21 | 14100 nM (active) | 
CN1CC[C@@]2(CCCN(C(=O)c3cc(C(F)(F)F)cc(C(F)(F)F)c3)C2)C1 |  | -4.22% (inactive)
CCOC(=O)C(C)CC(C)C(=O)N1CCOCCN(C(=O)C(C)CC(C)C(=O)OCC)CCOCC1 (stereo not drawn) |  | -0.969% (inactive)
CCN1C(=O)C(CC(=O)Nc2ccc(Br)cc2)N(CCCc2ccccc2)C1=S (stereo not drawn) | 10000 nM (active) | 
COc1ccc(NC(=O)N2CC[C@@]3(CCCN(C(=O)c4ccc(OC)cc4)C3)C2)cc1 |  | 12.9% (inactive)
